Our source for the growth values is PubChem BioAssay (NCI).

Structures are written as SMILES. The panel holds about 83,000 compounds, 20% with a hit somewhere; the sample as a whole holds those more often.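 Activity criterion: percent growth below 10, measured after cells in 96-well plates were exposed to a single compound concentration for 48 hours.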 Unmarked numbers belong to inactive results. Active and inactive are the calls of the source.

Some test systems named below: HCT-15 colon; HT29 colon; SNB-75 CNS; SNB-19 CNS; U251 CNS; PC-3 prostate; SK-MEL-5 melanoma; UACC-62 melanoma; LOX IMVI melanoma; SK-MEL-28 melanoma; SK-MEL-2 melanoma; EKVX NSCLC; SN12C renal; UO-31 renal; TK-10 renal; ACHN renal; CAKI-1 renal; A498 renal; CCRF-CEM leukemia; MOLT-4 leukemia.
Holding throughout (test): NCI-60 one-dose screen, 48 h (100 = growth as untreated, 0 = no growth, -100 = all killed)
Holding throughout (conditions): 10 µM unless noted

With `COc1cc2nc(Cl)nc(Nc3cccc(C4=Nc5c(N)nc(N)nc5NC(c5ccc(Cl)cc5)C4)c3)c2cc1OC` (stereo not given), the growth was -7.82% (active) in the assay on HCT-15 colon; 3.99% (active) with HT29 colon; 89.9% with SNB-75 CNS; 12.8% in the assay with SNB-19 CNS; -52.4% (active) with U251 CNS; 62.8% in the assay on PC-3 prostate. For the same molecule, the growth in the assay with SK-MEL-5 melanoma is 70.6%; with UACC-62 melanoma, 92%; with LOX IMVI melanoma, -52.3% (active); in the assay with SK-MEL-28 melanoma, 73.9%; in the assay on SK-MEL-2 melanoma, 76.9%; in the assay on EKVX NSCLC it was 95.3%. For the same molecule, the growth with SN12C renal is 73.7%; with UO-31 renal, 89.9%; in the assay on TK-10 renal, 115%; with ACHN renal it was 102%; in the assay with CAKI-1 renal, 86.8%; in the assay with A498 renal it was 99.4%. For the same molecule, the growth with CCRF-CEM leukemia was 3.94% (active); with MOLT-4 leukemia, 10%.

As for `COc1cc(Cn2cc3c(c2)-c2onc(CN4CCCC4)c2CC3)cc(OC)c1OC`, the growth in the assay with HCT-15 colon is 94.7%; in the assay with HT29 colon it was 105%; with SNB-75 CNS it was 104%; in the assay with SNB-19 CNS, 90.6%; in the assay on U251 CNS, 96.8%; in the assay on PC-3 prostate, 92.5%. The growth was 79.8% with SK-MEL-5 melanoma; 81.2% in the assay on UACC-62 melanoma; 97.6% with LOX IMVI melanoma; 95.2% in the assay with SK-MEL-28 melanoma; 101% in the assay with SK-MEL-2 melanoma; 75.9% in the assay on EKVX NSCLC. Besides, the growth in the assay on SN12C renal was 96.7%; in the assay with UO-31 renal, 78.1%; with TK-10 renal it was 111%; in the assay with ACHN renal, 97.5%; in the assay on CAKI-1 renal, 91.7%; in the assay with A498 renal, 94.4%. For the same molecule, the values for the growth with CCRF-CEM leukemia and in the assay with MOLT-4 leukemia were 89% and 91.8%, respectively.

As for `CCCCCc1ccc(S(=O)(=O)Nc2cccc(-c3csc(NCCN4CCN(C)CC4)n3)c2)cc1`, the growth with HCT-15 colon is -13.2% (active); in the assay on HT29 colon, 19.3%; in the assay on SNB-75 CNS it was 92.8%; in the assay on SNB-19 CNS, 79.9%; in the assay on U251 CNS, 45.7%; in the assay with PC-3 prostate it was 65.7%. Besides, the growth with SK-MEL-5 melanoma was -31.1% (active); with UACC-62 melanoma it was 85.4%; in the assay with LOX IMVI melanoma, -66.9% (active); with SK-MEL-28 melanoma, 78%; in the assay on SK-MEL-2 melanoma it was 102%; in the assay on EKVX NSCLC it was 84.2%. The growth in the assay on SN12C renal is 90.6%; in the assay on UO-31 renal, 73.4%; in the assay with TK-10 renal it was 120%; with ACHN renal, 89.9%; in the assay on CAKI-1 renal, 83.1%; in the assay on A498 renal, 85.4%. The growth with CCRF-CEM leukemia was 16.2%; in the assay on MOLT-4 leukemia, 11.7%.

For the molecule `COCCNc1ccc2ncc(C#Cc3cncc(C(=O)Nc4ccc(CN5CCN(C)CC5)c(C(F)(F)F)c4)c3)n2n1`, the growth in the assay with HCT-15 colon was -22.7% (active); in the assay with HT29 colon, -22.6% (active); with SNB-75 CNS, -71.5% (active); in the assay with SNB-19 CNS, -12% (active); in the assay on U251 CNS, -38.2% (active); in the assay on PC-3 prostate it was -25.3% (active). The growth in the assay on SK-MEL-5 melanoma was -93.7% (active); in the assay with UACC-62 melanoma, -62.4% (active); in the assay on LOX IMVI melanoma, -87.8% (active); in the assay with SK-MEL-28 melanoma, -22.9% (active); in the assay on SK-MEL-2 melanoma, -90.5% (active); with EKVX NSCLC it was -23.2% (active). Moreover, the growth is -6.14% (active) in the assay on SN12C renal; -40% (active) in the assay on UO-31 renal; -43.3% (active) in the assay with TK-10 renal; 1.57% (active) in the assay with ACHN renal; -40.3% (active) in the assay with CAKI-1 renal; -98% (active) in the assay on A498 renal. The growth in the assay with CCRF-CEM leukemia was 11.2%; in the assay on MOLT-4 leukemia, 5.84% (active).

Consider `CC1(C)[C@@H](O)CC[C@]2(C)[C@H]3CC[C@@H]4[C@H]5[C@H](C(=O)/C=C\c6ccncc6)CC[C@]5(O)CC[C@@]4(C)[C@]3(C)CC[C@@H]12`, for which the growth with HCT-15 colon is 20.3%; with HT29 colon it was 34.7%; in the assay with SNB-75 CNS it was 21.2%; in the assay with SNB-19 CNS, 58.7%; with U251 CNS, 61.1%; in the assay on PC-3 prostate it was 67.5%. Moreover, the growth was 80.6% in the assay on SK-MEL-5 melanoma; 46.9% in the assay on UACC-62 melanoma; 5.63% (active) in the assay with LOX IMVI melanoma; 74.8% in the assay with SK-MEL-28 melanoma; 94.9% in the assay with SK-MEL-2 melanoma; 42.8% in the assay on EKVX NSCLC. Also, the growth with SN12C renal is 75.1%; with UO-31 renal, 53.1%; with TK-10 renal, 100%; in the assay with ACHN renal, 52.5%; in the assay on CAKI-1 renal, 35.1%; with A498 renal, 46.6%. For the same molecule, the growth in the assay with CCRF-CEM leukemia is 8.75% (active); in the assay on MOLT-4 leukemia it was 27.9%.

`Cn1ccnc1C(=O)/C=C/c1ccc(CNC(=O)c2ccc(F)cc2)cc1`: the growth is 8.09% (active) with HCT-15 colon; 10.2% in the assay on HT29 colon; 60.6% in the assay on SNB-75 CNS; 15.6% in the assay on SNB-19 CNS; 17.7% in the assay on U251 CNS; 23.5% with PC-3 prostate. The growth with SK-MEL-5 melanoma was 72.8%; in the assay with UACC-62 melanoma, 43.2%; in the assay on LOX IMVI melanoma, -1.32% (active); in the assay on SK-MEL-28 melanoma it was 80.5%; in the assay with SK-MEL-2 melanoma it was 105%; in the assay on EKVX NSCLC, 53.5%. Besides, the growth in the assay on SN12C renal is 20%; with UO-31 renal, 34.9%; in the assay on TK-10 renal it was 75%; in the assay with ACHN renal, 43.4%; with CAKI-1 renal, 48%; in the assay with A498 renal, 63.7%. The growth is 12.8% with CCRF-CEM leukemia and 9.84% (active) in the assay with MOLT-4 leukemia.

As to `C#C[C@]1(O)CC[C@H]2[C@@H]3CC=C4c5sc(-c6ccc7c(c6)OCO7)nc5CC[C@]4(C)[C@H]3CC[C@@]21C`, the growth in the assay on HCT-15 colon is 10.5%; with HT29 colon, 8.04% (active); with SNB-75 CNS, -3.43% (active); with SNB-19 CNS, 15.5%; in the assay on U251 CNS, -24.5% (active); with PC-3 prostate it was -23.7% (active). In addition, the growth in the assay on SK-MEL-5 melanoma is 50.5%; in the assay with UACC-62 melanoma, -35.5% (active); with LOX IMVI melanoma it was -40.1% (active); in the assay on SK-MEL-28 melanoma, -39.7% (active); in the assay on SK-MEL-2 melanoma it was 28.9%; with EKVX NSCLC, 34.5%. Further, the growth is 22.3% with SN12C renal; 51.9% in the assay with UO-31 renal; 13.3% in the assay with TK-10 renal; 13% in the assay on ACHN renal; 44.4% with CAKI-1 renal; 48.8% with A498 renal. For the same molecule, the growth is 30.6% with CCRF-CEM leukemia and 8.06% (active) in the assay on MOLT-4 leukemia.
